From PubChem BioAssay
A selection: hits, their analogues and other compounds. The true share with any hit is near 3.1%.
Peg3 prom inh: Peg3 promoter activity inhibition. HeLa PEG-Prom luciferase reporter, luminescence, overnight. inhibition, % at 20 µM. 360,000 compounds, 1.7% hits;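 active = inhibition of at least 50% at 20 µM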
HIF-2a block: inhibitors of HIF-2a; 360,000 compounds, 0.72% hits; 786-0 RCC cells HIF-2a reporter, luciferase luminescence, overnight; inhibition, % at 18.8 µM; AID 624352;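 active = inhibition of the luminescence signal of 40% or more relative to plate controls, in a single-dose primary screen at 18.75 µM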
MITF TRPM1 inh: reduces MITF-dependent TRPM1 promoter luciferase signal | inhibition, % at 12.5 µM | 330,000 compounds, 0.83% hits | SK-MEL-5 TRPM1 promoter luciferase, 24 h;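 active = mean inhibition across replicates of 60% or more, whatever share of single replicates reaches that level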
CF NFkB block: blocks PAF-induced NF-kB reporter in cystic fibrosis cells; KKLEB NF-kB-GFP reporter, GFP fluorescence overnight; inhibition, % at 5 µM; 360,000 compounds, 0.86% hits;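 active = at least 50% inhibition at 5 µM, scaled per plate between neutral and stimulator controls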;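 note: PAF is a Pseudomonas aeruginosa culture filtrate used as stimulus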
KKLEB tox: reduces viability of KKLEB cystic fibrosis airway cells. KKLEB CF airway cells viability, ATPlite luminescence, overnight; hits give low values; cells stimulated with P. aeruginosa culture filtrate. activity change (cytotoxicity), % at 5 µM. 360,000 compounds, 0.36% hits. AID 602141;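 active = corrected activity change at or below -50% at 5 µM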
ABHD5 PLIN5 PPI: inhibitors of human ABHD5-perilipin-5 interaction. Q00G26+Q8WTS1. Split G. princeps luciferase complementation, luminescence, 4 h. inhibition, % at 4 µM. 360,000 compounds, 0.78% hits. AID 602281;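 active = inhibition above the mean inhibition across every tested compound plus 3 SD, cut at about 22% in these data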
Target sequence (Q00G26 whole entry, looked up): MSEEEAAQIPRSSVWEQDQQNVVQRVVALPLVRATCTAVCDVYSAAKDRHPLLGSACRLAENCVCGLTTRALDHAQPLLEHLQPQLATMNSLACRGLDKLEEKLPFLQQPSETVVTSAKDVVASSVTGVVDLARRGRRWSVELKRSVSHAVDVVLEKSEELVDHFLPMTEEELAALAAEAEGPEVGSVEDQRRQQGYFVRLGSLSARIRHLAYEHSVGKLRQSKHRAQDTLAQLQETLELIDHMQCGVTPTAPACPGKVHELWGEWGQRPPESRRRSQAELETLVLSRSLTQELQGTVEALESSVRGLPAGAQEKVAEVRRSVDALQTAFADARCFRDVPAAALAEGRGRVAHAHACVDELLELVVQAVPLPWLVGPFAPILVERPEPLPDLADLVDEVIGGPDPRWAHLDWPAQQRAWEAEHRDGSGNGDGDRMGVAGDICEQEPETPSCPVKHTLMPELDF
Target sequence (Q8WTS1 whole entry, looked up): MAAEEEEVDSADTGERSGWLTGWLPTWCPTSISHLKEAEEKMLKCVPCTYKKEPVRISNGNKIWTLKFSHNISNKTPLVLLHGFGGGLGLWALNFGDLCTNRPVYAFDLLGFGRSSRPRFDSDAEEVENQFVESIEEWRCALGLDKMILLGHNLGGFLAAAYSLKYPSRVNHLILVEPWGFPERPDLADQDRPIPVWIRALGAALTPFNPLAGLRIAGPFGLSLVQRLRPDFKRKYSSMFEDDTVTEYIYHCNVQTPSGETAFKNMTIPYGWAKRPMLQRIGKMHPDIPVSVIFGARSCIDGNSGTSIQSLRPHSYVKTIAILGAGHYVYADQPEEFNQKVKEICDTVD
ABHD5 PLIN5 conf: ABHD5-PLIN5 interaction inhibition, confirmed. 2,200 compounds, 67% hits. shares compounds with ABHD5 PLIN5 PPI. inhibition, % at 4 µM. biochemical ABHD5-PLIN5 interaction, luminescence; in the data active = inhibition above about 23%
HNF4 counter: counter-screen for ABHD5-PLIN5 inhibitors: HNF4 split-luciferase. inhibition, % at 4 µM. 2,200 compounds, 77% hits. HNF4 dimerization, luminescence, biochemical. shares compounds with ABHD5 PLIN5 PPI;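 active = mean inhibition across replicate wells exceeding the computed hit threshold, cut at about 13% in these data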;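 note: light from luciferase halves that rejoin when HNF4 fusion proteins dimerize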
Of the large screens only hits and unclear results are named; the others gave an inactive call (follow-up assays come after a bar, where shown).

CCOC(=O)c1cnc2oc3ccccc3n2c1=O	none
O=C(CC(Nc1cccc(Cl)c1Cl)C(=O)O)c1ccccc1 (stereo not given)	ABHD5 PLIN5 PPI 85 | ABHD5 PLIN5 conf inactive | HNF4 counter 73
C[C@H]1NC(=O)[C@@]2(C)[C@@H](c3ccccc3)[C@H]3COc4ccccc4[C@@H]3N2C1=O	none
O=C(CC(Nc1ccccc1Cl)C(=O)O)c1ccccc1 (stereo not given)	ABHD5 PLIN5 PPI 83 | ABHD5 PLIN5 conf 29 | HNF4 counter 97
CCN(CC)c1ccc(NC(=O)CSc2n[nH]c(-c3ccco3)n2)cc1	none
NCCCCCc1cn(CC(=O)NCCCCCCCCCCC(=O)N2CCNCC2)nn1	ABHD5 PLIN5 PPI 93 | ABHD5 PLIN5 conf inactive | HNF4 counter inactive
CC1(C)c2ccccc2N2CC(=O)NC21/C=C/c1ccco1 (stereo not given)	ABHD5 PLIN5 PPI 27 | ABHD5 PLIN5 conf inactive | HNF4 counter 21
O=C(Nc1nc(-c2cc3ccccc3o2)cs1)c1ccc(S(=O)(=O)N2CCCC2)cc1	none
CCc1nc2c(OCc3c(C)noc3C)cccn2c1N(C)C(=O)C(C)C	none (no result: MITF TRPM1 inh)
Cc1ccc(C(C)C)cc1OCC(=O)N1CCN(C(=O)c2ccco2)CC1	ABHD5 PLIN5 PPI 24 | ABHD5 PLIN5 conf inactive | HNF4 counter inactive
COc1cccc2c1C(=O)C=C(C)C2=O	MITF TRPM1 inh inconclusive, CF NFkB block 58, ABHD5 PLIN5 PPI 37 | ABHD5 PLIN5 conf 57 | HNF4 counter 64
O=S(=O)(c1ccc(F)cc1F)N1CCN(CCO)CC1	none
O=C(C=Cc1ccccc1)c1cccs1	ABHD5 PLIN5 PPI 59 | ABHD5 PLIN5 conf 71 | HNF4 counter 64
Cc1ccc(C)c(S(=O)(=O)N2CCN(C(=O)[C@@H]3CCCN3C(=O)c3cccs3)CC2)c1	none
Cc1c(Cl)cccc1NC(CC(=O)c1ccccc1)C(=O)O (stereo not given)	ABHD5 PLIN5 PPI 84 | ABHD5 PLIN5 conf 57 | HNF4 counter 108
CC1(S(=O)(=O)O)CC(=O)c2ccccc2C1=O (stereo not given)	CF NFkB block 69, ABHD5 PLIN5 PPI 29 | ABHD5 PLIN5 conf 42 | HNF4 counter 56
COc1ccc(-n2c(=S)[nH]c3cc(C(=O)Nc4cccc(C)c4)ccc3c2=O)cc1	none
CCCCCCC(=O)Nc1ccc(C(=O)N/N=C/c2cccnc2)cc1	none
N#Cc1ccc(C(C(=O)NC2CCCCC2)n2c(=O)c(-c3ccco3)nc3ccccc32)cc1 (stereo not given)	ABHD5 PLIN5 PPI 82 (no result: Peg3 prom inh, MITF TRPM1 inh, CF NFkB block, KKLEB tox) | ABHD5 PLIN5 conf 84 | HNF4 counter 32
Cc1ccc2nc(/C(C#N)=C\c3ccc(Oc4ccc([N+](=O)[O-])cn4)cc3)[nH]c2c1	none
CC1=NOC(=O)/C1=C\c1ccc(-c2ccc(Br)cc2)o1	Peg3 prom inh 89, MITF TRPM1 inh 79, ABHD5 PLIN5 PPI 38 | ABHD5 PLIN5 conf 93 | HNF4 counter 106
CC(C(=O)NCc1ccco1)n1cc([N+](=O)[O-])cn1 (stereo not given)	none
CN1C(C(=O)NCc2ccccc2)CC2Cn3c(nc4cc5ccccc5cc43)C21 (stereo not given)	none
CN(C)S(=O)(=O)c1ccc(C(=O)NCc2nnc(SCC(=O)c3ccccc3)o2)cc1	none
CCN(CC)CCN(CC(=O)Nc1c(C)cc(C)cc1C)C(=O)c1ccccc1	ABHD5 PLIN5 PPI 24 | ABHD5 PLIN5 conf 33 | HNF4 counter inactive
O=c1[nH]c(=O)n([C@H]2C[C@H](O)[C@@H](CO)O2)cc1C(F)(F)F	none
COc1ccc(C(CCN2CCN(c3ccccc3)CC2)c2c(OC)cc(OC)c3c(-c4ccccc4)cc(=O)oc23)cc1 (stereo not given)	none
CN(C)CCOc1ccccc1Cc1ccccc1	ABHD5 PLIN5 PPI 35 | ABHD5 PLIN5 conf 73 | HNF4 counter 25
O=C(Nc1ccccc1)c1cc2ccccc2o1	none
COc1ccc(/C=C/C(=O)c2c(O)ccc3c(C)cc(=O)oc23)cc1	ABHD5 PLIN5 PPI 47 | ABHD5 PLIN5 conf 65 | HNF4 counter 55
COc1ccc(/C(O)=C2\C(=O)C(=O)N(Cc3ccco3)C2c2cc(OC)ccc2OC)cc1 (stereo not given)	ABHD5 PLIN5 PPI 29 | ABHD5 PLIN5 conf inactive | HNF4 counter inactive
NS(=O)(=O)c1ccc(NC(=O)COc2ccc(S(=O)(=O)N3CCCC3)cc2)cc1	none
COCCNC(=O)c1c(N)n(/N=C/c2ccc(F)cc2)c2nc3ccccc3nc12	none (no result: MITF TRPM1 inh)
Cc1cccc(NC(=O)c2ccc([N+](=O)[O-])s2)n1	none
CCOc1ccc(NC(=O)Cn2sc3nc(C)cc(C)c3c2=O)cc1	ABHD5 PLIN5 PPI 64 | ABHD5 PLIN5 conf 45 | HNF4 counter 105
O=P(NC1CCCCC1)(c1ccccc1)c1ccccc1	none
COc1cc(OC)c2c(-c3ccccc3)cc(=O)oc2c1C(CCN1CCN(c2ccccc2)CC1)c1ccc(N(C)C)cc1 (stereo not given)	none
CCOC(=O)C1CCCN(C(=O)c2cc(Nc3ccc(OC)cc3)nc3ccccc23)C1 (stereo not given)	ABHD5 PLIN5 PPI 29 | ABHD5 PLIN5 conf 42
O=C(NC1CCCCC1)C(c1ccccc1)n1c(=O)c(-c2ccco2)nc2ccccc21 (stereo not given)	ABHD5 PLIN5 PPI 86 (no result: Peg3 prom inh, MITF TRPM1 inh, CF NFkB block, KKLEB tox) | ABHD5 PLIN5 conf 97 | HNF4 counter 54
COC(=O)c1[nH]c2c(c1C)C(=O)CC(c1cc(OC)c(OC)c(OC)c1)C2 (stereo not given)	none
N#CCc1ccnc2ccccc12	none
CC(=O)/C(=C/N(C)C)C(=O)Nc1ccc(Cl)cc1Cl	none
O=C(C=Cc1ccccc1)c1c[nH]c2ccccc2c1=O	Peg3 prom inh 96.6, ABHD5 PLIN5 PPI 27.4 | ABHD5 PLIN5 conf 73.6 | HNF4 counter 62.9
O=C1C(=O)C(Cl)=C(Cl)C(Cl)=C1Cl	ABHD5 PLIN5 PPI 27 (no result: MITF TRPM1 inh) | ABHD5 PLIN5 conf 51 | HNF4 counter 29
O=c1c2ccccc2sn1-c1ccccc1F	none (no result: MITF TRPM1 inh)
c1ccc(-c2noc(-c3ccno3)n2)nc1	none
